Laboratory results as given in the supplement of paper PMC11732987, “Enantioselective OTUD7B fragment discovery through chemoproteomics screening and high-throughput optimisation” (Communications Chemistry, 2025).

Columns and labels:
Test in all cases: log2 ratio of Biotin-Ahx-Ub-VS probe labelling (fragment/DMSO); higher = less target engagement (more negative = stronger competition), active = hit call of the paper (q ≤ 0.05, log2 ratio ≤ -1)
Conditions in all cases: compound concentration: 200 uM; treatment time: 3 h
USP19 = target: T1, USP19 (UniProt O94966)
T1 sequence (whole entry): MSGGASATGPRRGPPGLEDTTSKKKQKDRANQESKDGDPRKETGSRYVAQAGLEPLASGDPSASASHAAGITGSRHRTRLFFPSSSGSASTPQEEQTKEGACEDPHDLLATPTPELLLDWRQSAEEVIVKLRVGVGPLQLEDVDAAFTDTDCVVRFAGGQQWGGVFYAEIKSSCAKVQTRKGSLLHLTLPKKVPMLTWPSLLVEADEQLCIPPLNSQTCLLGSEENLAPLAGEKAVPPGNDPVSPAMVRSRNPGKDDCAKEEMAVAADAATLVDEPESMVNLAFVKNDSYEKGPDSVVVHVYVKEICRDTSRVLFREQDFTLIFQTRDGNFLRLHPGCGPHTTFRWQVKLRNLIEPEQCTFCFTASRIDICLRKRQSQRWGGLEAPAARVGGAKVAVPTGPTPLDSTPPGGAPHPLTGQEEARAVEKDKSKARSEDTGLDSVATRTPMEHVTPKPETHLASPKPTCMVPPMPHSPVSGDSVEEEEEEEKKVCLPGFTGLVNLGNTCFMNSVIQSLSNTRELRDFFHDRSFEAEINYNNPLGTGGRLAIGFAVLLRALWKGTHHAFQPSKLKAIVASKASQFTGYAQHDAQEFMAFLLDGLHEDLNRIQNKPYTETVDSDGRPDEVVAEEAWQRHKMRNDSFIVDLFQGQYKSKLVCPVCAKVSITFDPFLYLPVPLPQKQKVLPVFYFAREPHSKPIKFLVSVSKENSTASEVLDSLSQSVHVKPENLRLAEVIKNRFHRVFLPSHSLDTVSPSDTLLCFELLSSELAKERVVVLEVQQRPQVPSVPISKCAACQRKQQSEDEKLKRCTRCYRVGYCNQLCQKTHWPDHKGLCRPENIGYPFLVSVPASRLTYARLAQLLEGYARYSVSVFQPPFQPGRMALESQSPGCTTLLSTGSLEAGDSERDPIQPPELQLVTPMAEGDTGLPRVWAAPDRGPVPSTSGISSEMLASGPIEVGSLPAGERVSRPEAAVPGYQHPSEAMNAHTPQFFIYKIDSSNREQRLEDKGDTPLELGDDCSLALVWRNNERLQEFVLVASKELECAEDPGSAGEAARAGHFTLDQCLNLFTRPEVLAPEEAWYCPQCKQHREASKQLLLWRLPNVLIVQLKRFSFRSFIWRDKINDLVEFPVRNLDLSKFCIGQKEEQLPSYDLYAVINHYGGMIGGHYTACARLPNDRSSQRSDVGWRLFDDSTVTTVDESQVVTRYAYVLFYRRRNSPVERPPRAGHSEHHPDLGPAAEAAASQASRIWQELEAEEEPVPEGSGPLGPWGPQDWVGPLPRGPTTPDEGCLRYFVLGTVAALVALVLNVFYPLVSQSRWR
In short: (§1)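 HEK293T lysate, 495 µg per sample in Tris/CHAPS/IGEPAL buffer with protease inhibitors, was treated in triplicate with fragment at 200 µM or vehicle for 3 h and then with Biotin-Ahx-Ub-VS at 0.5 µM final for 1 h. Labelled DUBs were NeutrAvidin-enriched, digested with LysC and trypsin, and run by diaPASEF LC-MS/MS. Spectronaut label-free quantities were global-median-normalised, and values are average log2 fragment/vehicle ratios by unpaired t-test on proteins with ≥2 unique peptides.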

USP24 = USP24 (UniProt Q9UPU5)
Chain of USP24 (Q9UPU5 whole entry): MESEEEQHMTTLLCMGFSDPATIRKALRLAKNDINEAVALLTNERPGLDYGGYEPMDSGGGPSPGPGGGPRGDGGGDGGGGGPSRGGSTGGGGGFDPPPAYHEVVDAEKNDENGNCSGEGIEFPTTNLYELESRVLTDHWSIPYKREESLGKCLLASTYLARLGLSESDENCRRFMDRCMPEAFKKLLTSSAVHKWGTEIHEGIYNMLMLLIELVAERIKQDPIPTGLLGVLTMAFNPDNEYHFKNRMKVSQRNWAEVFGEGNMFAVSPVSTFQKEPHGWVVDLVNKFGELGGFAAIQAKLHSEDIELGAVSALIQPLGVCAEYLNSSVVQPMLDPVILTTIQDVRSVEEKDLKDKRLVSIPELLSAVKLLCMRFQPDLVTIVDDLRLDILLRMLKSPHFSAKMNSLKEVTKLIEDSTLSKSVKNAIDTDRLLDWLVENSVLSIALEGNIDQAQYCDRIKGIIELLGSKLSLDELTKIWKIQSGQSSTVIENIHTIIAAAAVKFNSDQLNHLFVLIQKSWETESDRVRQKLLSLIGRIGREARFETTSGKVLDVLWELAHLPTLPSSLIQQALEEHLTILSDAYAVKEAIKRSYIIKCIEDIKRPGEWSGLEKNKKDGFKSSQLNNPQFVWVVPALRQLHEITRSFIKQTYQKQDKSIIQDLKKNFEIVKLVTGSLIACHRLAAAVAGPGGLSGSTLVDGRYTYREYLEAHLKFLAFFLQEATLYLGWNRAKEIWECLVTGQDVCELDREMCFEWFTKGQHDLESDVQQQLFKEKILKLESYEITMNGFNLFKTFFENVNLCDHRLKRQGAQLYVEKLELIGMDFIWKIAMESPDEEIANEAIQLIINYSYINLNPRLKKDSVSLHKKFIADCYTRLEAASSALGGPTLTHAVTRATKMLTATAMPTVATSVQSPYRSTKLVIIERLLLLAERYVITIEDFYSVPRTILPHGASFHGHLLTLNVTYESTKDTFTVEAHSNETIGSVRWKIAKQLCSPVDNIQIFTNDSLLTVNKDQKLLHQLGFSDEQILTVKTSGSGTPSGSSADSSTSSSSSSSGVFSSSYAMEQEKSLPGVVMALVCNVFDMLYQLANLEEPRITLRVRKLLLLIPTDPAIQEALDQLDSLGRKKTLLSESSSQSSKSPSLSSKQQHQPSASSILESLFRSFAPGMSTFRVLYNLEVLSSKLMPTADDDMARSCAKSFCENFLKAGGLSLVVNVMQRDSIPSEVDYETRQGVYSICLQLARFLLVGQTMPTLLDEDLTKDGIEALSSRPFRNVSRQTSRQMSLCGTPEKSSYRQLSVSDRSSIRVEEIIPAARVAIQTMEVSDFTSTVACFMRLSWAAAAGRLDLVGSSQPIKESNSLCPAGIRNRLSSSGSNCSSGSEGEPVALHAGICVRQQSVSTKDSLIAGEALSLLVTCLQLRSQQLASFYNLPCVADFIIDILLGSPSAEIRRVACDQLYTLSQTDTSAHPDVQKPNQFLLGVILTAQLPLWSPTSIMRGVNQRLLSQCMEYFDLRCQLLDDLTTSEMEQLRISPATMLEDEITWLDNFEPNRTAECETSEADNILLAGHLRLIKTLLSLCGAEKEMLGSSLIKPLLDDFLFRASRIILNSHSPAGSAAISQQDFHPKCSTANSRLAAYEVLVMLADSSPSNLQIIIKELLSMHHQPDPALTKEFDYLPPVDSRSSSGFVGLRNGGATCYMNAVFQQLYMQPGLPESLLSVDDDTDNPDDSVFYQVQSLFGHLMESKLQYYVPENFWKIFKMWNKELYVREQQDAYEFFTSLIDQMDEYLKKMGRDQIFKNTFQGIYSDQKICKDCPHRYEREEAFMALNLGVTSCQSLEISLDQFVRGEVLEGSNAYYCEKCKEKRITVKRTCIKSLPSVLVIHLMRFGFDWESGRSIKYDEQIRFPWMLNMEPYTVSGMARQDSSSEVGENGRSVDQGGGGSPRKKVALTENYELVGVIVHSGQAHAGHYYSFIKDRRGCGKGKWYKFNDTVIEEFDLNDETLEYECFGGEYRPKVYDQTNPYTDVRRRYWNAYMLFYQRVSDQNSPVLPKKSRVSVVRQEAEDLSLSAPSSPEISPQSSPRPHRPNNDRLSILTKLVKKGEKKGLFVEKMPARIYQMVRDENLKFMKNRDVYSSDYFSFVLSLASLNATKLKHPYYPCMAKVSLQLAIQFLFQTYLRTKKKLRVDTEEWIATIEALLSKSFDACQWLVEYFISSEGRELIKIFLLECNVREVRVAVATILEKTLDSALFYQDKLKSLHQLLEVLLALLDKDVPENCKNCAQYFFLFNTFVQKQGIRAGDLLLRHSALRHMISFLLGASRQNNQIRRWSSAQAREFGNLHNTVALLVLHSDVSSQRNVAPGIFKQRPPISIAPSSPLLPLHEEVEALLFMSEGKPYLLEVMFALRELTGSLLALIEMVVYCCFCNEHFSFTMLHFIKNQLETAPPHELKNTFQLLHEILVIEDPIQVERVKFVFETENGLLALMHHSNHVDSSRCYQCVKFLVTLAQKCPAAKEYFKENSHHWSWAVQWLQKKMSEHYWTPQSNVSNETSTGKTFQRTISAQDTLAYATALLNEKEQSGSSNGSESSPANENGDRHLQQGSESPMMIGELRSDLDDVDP
In short: as §1

USP25 = target: T2, USP25 (UniProt Q9UHP3)
T2 sequence (whole entry): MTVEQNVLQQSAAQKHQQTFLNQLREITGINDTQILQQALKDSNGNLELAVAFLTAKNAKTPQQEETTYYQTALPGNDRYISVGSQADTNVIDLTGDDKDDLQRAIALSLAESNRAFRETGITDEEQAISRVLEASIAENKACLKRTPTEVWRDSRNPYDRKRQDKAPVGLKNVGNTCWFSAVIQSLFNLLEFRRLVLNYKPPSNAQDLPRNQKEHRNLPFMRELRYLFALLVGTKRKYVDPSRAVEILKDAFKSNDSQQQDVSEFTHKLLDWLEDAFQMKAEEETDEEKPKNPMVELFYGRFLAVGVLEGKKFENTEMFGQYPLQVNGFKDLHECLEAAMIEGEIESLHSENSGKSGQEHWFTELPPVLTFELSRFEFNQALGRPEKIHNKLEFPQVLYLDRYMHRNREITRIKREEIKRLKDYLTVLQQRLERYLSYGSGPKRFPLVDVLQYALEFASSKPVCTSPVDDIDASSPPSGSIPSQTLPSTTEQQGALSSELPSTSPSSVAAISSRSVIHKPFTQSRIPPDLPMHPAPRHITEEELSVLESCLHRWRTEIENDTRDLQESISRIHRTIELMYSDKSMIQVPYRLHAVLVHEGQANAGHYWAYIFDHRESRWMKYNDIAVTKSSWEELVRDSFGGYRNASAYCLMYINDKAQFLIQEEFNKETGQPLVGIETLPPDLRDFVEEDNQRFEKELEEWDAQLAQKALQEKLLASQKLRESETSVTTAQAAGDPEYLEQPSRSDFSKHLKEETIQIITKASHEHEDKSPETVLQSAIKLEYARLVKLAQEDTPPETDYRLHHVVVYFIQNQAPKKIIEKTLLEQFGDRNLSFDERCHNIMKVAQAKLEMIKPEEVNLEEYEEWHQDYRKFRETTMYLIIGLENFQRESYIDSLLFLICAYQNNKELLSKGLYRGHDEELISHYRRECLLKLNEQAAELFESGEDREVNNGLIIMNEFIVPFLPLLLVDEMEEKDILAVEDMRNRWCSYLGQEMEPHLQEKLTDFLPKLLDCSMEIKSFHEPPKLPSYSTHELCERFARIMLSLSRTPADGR
In short: as §1

USP28 = target: T3, USP28 (UniProt Q96RU2)
T3 sequence (whole entry): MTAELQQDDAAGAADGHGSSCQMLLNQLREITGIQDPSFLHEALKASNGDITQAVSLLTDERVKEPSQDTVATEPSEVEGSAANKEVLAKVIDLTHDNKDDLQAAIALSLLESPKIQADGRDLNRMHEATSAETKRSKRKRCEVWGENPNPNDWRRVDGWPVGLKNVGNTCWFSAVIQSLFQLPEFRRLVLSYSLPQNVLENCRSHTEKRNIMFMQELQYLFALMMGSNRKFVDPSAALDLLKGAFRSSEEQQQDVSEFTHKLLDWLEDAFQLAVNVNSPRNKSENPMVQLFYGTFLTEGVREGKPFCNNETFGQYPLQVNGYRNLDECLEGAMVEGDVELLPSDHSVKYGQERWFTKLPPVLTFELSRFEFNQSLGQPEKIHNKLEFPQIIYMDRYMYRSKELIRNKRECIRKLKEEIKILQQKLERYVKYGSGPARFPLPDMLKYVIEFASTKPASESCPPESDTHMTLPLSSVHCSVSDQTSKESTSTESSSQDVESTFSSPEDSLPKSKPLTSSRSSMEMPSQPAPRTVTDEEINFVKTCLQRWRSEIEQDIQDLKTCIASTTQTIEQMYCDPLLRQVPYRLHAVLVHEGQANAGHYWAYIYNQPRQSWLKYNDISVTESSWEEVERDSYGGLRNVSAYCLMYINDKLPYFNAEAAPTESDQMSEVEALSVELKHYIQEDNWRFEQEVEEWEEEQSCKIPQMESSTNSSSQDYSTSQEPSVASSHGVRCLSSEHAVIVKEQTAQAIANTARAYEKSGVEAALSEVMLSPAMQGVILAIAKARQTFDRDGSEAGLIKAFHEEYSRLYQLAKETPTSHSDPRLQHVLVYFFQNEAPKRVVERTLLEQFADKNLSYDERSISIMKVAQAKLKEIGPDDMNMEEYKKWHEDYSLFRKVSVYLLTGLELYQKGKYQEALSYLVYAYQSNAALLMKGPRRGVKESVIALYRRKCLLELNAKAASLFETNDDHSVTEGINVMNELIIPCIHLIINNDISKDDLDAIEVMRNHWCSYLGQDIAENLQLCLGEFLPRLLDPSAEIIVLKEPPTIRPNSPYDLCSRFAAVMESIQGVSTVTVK
In short: as §1

Measured: log2 ratio of Biotin-Ahx-Ub-VS probe labelling

O=C(CCl)N1CCc2ccccc2C(O)C1 (centres undefined)
inactive: USP19 -0.315 | USP24 -0.483 | USP25 -0.343 | USP28 -0.698
